Results from PubChem BioAssay (Tox21).
Values without a mark were called inactive. Inconclusive results are not listed. A call without a number means that no potency is given here. The source made the active and inactive calls. Unless noted, calls come from the whole dose curve; as a rule, active = well fitted curve in the direction sought with a large enough effect in the repeat runs; inconclusive = weak or mixed curves; inactive = no such curve, though single readings can be large; an effect the other way counts as inactive or inconclusive.

Assays:
[1] = target: Estrogen receptor (Homo sapiens) (UniProt P03372); experiment: qHTS assay to identify small molecule antagonists of the estrogen receptor alpha (ER-alpha) signaling pathway using the BG1 cell line in the presence of 0.1 nM 17-beta-estradiol (AID 1259244); note: nearly all actives have a fitted effect of over 50% in size; note: potency is the fitted concentration of half-maximal effect
Sequence of Estrogen receptor (Homo sapiens) (P03372 whole entry, looked up): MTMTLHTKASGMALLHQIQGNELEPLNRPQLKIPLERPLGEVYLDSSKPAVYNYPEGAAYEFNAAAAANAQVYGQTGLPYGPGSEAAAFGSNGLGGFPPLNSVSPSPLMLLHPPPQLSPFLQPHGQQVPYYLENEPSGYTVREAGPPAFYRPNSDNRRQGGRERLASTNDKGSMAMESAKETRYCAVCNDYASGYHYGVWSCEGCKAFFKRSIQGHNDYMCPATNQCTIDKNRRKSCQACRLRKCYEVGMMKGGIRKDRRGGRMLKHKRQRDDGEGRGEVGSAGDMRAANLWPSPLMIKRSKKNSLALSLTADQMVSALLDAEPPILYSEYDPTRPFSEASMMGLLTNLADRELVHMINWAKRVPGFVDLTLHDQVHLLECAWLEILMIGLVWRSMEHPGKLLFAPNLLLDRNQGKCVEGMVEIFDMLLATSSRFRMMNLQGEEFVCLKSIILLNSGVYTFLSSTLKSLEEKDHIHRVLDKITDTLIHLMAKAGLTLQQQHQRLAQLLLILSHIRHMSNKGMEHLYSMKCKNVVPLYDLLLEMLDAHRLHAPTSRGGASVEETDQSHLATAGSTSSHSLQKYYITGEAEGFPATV
How it was run: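 VM7Luc4E2 cells (endogenous full-length ER-alpha, stable 4xERE-luciferase) were grown 5 days in phenol red-free medium with charcoal-stripped FBS, then exposed 22 h at 37C to compounds plus 0.1 nM (final) 17beta-estradiol; ONE-Glo luminescence read-out.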

[2] = qHTS assay to identify small molecule HDAC inhibitors (AID 1259364); note: nearly all actives have a fitted effect of over 45% in size; note: potency is the fitted concentration of half-maximal effect
How it was run: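 Wild-type HCT-116 cells were plated overnight, exposed to compounds for 2 h at 37 °C, then given HDAC-Glo class I/II luminogenic reagent for 30 min at room temperature before luminescence was read.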

[3] = qHTS assay to identify small molecule HDAC inhibitors - cell viability counter screen (AID 1259365); note: series mostly up to about 92 µM; nearly all actives have a fitted effect of over 50% in size
How it was run: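 Viability readout: CellTiter-Glo luminescence. Wild-type HCT-116 cells, 2hr compound treatment following overnight attachment at 37 C.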

[4] = qHTS assay to identify small molecule agonists of the sonic hedgehog signaling (Shh) pathway - cell viability counter screen (AID 1259366); note: nearly all actives have a fitted effect of over 50% in size; note: potency is the fitted concentration of half-maximal effect
How it was run: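 Viability measured fluorometrically (CellTiter-Fluor, 1hr, 37C) in 3T3 Gli1-Luc reporter cells after 23hr compound exposure within a 24hr incubation at 37C/5% CO2.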

[5] = qHTS assay to identify small molecule antagonists of the sonic hedgehog signaling (Shh) pathway (AID 1259369; calls by dose curve; note: nearly all actives have a fitted effect of over 45% in size; note: potency is the fitted concentration of half-maximal effect)
How it was run: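 NIH/3T3-derived 3T3Gli1-Luc cells with stably integrated Gli1-Luc reporter were preincubated 4hr at 37 C, then given compounds in DMSO plus Shh conditioned medium and incubated 24hr. Firefly luciferase luminescence read after 30min reagent at room temperature.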

[6] = qHTS assay to identify small molecule agonists of the androgen receptor (AR) signaling pathway in the presence of an antagonist - cell viability counter screen (AID 1259379); note: nearly all actives have a fitted effect of over 25% in size; note: potency is the fitted concentration of half-maximal effect
How it was run: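 MDA-kb2 human breast carcinoma cells (stable MMTV-luciferase, AR/GR responsive) were seeded 3,000 cells/well, pre-incubated 5 hr at 37C without CO2, then given 3.0uM nilutamide and compounds at 15 concentrations for 16 hr. Viability was read by CellTiter-Fluor fluorescence.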

[7] = qHTS assay to identify small molecule agonists of the estrogen receptor beta (ER-beta) signaling pathway - cell viability counter screen (AID 1259380); note: nearly all actives have a fitted effect of over 30% in size; note: potency is the fitted concentration of half-maximal effect
How it was run: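 ER-beta-UAS-bla HEK293T cells in medium with 2% charcoal-stripped FBS were preincubated 6 hr at 37C, dosed with compound in DMSO for 16 hr, then after the bla read, CellTiter-Glo was added for 30 min at room temperature; luminescence recorded.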

[8] = target: Androgen receptor (Homo sapiens) (UniProt P10275); experiment: qHTS assay to identify small molecule agonists of the androgen receptor (AR) signaling pathway in the presence of an antagonist (AID 1259381; calls by dose curve; note: nearly all actives have a fitted effect of over 15% in size)
Sequence of Androgen receptor (Homo sapiens) (P10275 whole entry, looked up): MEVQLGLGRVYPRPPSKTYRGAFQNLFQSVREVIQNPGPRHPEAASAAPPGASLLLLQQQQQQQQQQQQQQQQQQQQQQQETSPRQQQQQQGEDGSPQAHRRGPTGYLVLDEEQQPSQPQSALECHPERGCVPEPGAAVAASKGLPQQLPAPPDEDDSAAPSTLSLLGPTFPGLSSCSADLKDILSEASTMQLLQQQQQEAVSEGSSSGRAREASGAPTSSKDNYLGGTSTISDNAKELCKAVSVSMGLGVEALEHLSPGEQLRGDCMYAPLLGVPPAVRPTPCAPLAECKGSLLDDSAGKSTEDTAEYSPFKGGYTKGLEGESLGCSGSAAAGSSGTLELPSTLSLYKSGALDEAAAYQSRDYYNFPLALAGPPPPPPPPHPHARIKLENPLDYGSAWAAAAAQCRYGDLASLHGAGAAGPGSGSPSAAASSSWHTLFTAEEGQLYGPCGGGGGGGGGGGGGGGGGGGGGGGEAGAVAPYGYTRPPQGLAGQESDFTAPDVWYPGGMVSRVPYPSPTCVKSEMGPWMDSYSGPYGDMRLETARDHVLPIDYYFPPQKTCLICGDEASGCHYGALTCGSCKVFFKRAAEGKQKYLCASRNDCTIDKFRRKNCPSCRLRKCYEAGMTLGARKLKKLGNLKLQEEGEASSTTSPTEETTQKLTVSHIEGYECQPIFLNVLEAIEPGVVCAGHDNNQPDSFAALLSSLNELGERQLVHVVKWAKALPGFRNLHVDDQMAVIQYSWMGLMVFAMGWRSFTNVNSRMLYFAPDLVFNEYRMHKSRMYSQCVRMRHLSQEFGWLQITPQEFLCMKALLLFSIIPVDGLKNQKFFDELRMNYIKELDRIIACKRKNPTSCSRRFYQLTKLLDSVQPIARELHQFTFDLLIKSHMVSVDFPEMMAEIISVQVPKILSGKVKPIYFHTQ
How it was run: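 MDA-kb2 human breast carcinoma cells carrying an MMTV-luciferase reporter (AR- and GR-responsive) were treated with compounds at 15 concentrations plus 3.0uM final nilutamide for 16hr at 37C without CO2; luminescence was read after ONE-Glo addition.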

[9] = qHTS assay to identify small molecule antagonists of the estrogen receptor beta (ER-beta) signaling pathway - cell viability counter screen (AID 1259382); note: nearly all actives have a fitted effect of over 55% in size; note: potency is the fitted concentration of half-maximal effect
How it was run: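 ER-beta-UAS-bla HEK293T cells (2,000/well, 2% charcoal-stripped FBS) were pre-incubated 6 hr at 37C, then given compound plus 1nM final 17-beta-estradiol for 16 hr. Viability was read in the same wells by CellTiter-Glo luminescence after 30 min at room temperature.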

[10] = target: Estrogen receptor (Homo sapiens) (UniProt P03372); experiment: qHTS assay to identify small molecule agonists of the estrogen receptor alpha (ER-alpha) signaling pathway in the presence of an antagonist (AID 1259383; calls by dose curve; note: top concentration of the series differs between compounds; nearly all actives have a fitted effect of over 15% in size)
How it was run: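 VM7Luc4E2 cells (endogenous full-length ER-alpha, 4×ERE-luciferase) were precultured 5 days in phenol red-free medium with 10% charcoal-stripped FBS, given 10.0nM ICI-182,780 (final), then treated with compounds at 15 concentrations for 22hr at 37C; luminescence read with ONE-Glo.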

[11] = qHTS assay to identify small molecule agonists or antagonists of the thyroid stimulating hormone receptor (TSHR) signaling pathway - wild type cell line counter screen (AID 1259384; calls by dose curve)
How it was run: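 Wild-type HEK293 cells were plated 18 h at 37 C/5% CO2, pin-dosed with compound plus Ro20-1724 medium, held 30 min at room temperature, then given cAMP-d2 and anti-cAMP-cryptate; fluorescence was read after 1 h. Fifteen concentrations, triplicate.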

[12] = target: Thyrotropin receptor (Homo sapiens) (UniProt P16473); experiment: qHTS assay to identify small molecule antagonists of the thyroid stimulating hormone receptor (TSHR) signaling pathway (AID 1259385; calls by dose curve; note: nearly all actives have a fitted effect of over 20% in size)
Sequence of Thyrotropin receptor (Homo sapiens) (P16473 whole entry, looked up): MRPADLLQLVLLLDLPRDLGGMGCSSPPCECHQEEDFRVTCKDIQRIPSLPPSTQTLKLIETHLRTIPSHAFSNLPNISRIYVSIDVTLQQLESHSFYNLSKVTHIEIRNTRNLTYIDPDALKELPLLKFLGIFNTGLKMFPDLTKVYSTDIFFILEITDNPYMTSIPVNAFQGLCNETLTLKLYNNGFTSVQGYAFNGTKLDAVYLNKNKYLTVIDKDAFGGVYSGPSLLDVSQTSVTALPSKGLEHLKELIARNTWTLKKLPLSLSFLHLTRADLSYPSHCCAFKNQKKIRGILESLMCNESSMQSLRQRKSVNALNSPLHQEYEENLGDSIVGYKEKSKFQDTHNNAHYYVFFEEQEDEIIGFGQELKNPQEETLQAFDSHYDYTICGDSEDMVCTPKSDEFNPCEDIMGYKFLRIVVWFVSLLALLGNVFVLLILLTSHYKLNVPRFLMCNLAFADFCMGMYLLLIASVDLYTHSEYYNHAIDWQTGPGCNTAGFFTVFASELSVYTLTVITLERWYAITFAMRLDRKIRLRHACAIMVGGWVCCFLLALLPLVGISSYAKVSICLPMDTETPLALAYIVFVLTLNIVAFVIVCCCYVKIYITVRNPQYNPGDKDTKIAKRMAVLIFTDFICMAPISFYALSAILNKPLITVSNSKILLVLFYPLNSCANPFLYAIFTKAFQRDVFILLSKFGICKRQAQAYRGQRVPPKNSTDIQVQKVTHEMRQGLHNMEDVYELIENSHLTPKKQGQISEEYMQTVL
How it was run: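 TSHR-HEK293 cells were plated and held 18 h at 37C/5% CO2, then given compound plus Ro20-1724 and stimulated with TSH at 1.5 ng/mL final. After 30 min at room temperature, cAMP was detected with cAMP-d2/anti-cAMP-cryptate (1 h) by fluorescence.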

[13] = qHTS assay to identify small molecule agonists of the estrogen receptor alpha (ER-alpha) signaling pathway in the presence of an antagonist - cell viability counter screen (AID 1259386); note: series mostly up to about 92 µM; nearly all actives have a fitted effect of over 30% in size
How it was run: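 VM7Luc4E2 cells (endogenous full-length ER-alpha, 4×ERE-luciferase) were held 5 days in phenol red-free medium with 10% charcoal-stripped FBS, plated, then given 10.0nM ICI-182,780 and compounds at 15 concentrations for 22hr at 37C; viability read by CellTiter-Fluor fluorescence.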

[14] = target: Progesterone receptor (Homo sapiens) (UniProt P06401); experiment: qHTS assay to identify small molecule agonists of the progesterone receptor (PR) signaling pathway (AID 1346784; calls by dose curve; note: nearly all actives have a fitted effect of over 30% in size)
Sequence of Progesterone receptor (Homo sapiens) (P06401 whole entry, looked up): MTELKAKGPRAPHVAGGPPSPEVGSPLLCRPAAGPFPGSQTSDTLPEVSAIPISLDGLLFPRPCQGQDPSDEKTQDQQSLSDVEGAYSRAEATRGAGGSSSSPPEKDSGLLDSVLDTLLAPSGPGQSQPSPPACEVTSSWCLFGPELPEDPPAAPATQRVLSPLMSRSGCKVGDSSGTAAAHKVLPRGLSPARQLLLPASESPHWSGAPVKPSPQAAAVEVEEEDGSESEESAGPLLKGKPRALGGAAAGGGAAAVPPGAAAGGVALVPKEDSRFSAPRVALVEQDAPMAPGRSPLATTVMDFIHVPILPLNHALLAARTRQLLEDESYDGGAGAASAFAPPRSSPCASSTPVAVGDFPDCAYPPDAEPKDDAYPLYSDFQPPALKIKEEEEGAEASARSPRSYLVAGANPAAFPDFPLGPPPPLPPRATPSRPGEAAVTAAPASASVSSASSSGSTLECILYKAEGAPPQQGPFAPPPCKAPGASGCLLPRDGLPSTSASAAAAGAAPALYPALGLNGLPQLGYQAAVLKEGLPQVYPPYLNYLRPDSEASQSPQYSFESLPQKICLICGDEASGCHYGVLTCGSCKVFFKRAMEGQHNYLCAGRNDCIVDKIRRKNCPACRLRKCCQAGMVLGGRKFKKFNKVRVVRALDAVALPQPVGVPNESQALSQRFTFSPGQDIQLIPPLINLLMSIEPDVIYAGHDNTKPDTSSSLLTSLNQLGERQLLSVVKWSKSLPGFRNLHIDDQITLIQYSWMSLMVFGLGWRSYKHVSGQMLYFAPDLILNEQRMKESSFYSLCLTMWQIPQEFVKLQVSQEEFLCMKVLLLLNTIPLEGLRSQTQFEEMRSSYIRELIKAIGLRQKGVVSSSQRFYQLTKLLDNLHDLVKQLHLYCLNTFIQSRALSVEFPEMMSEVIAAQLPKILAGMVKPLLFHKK
How it was run: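 Agonist mode, quantitative HTS format in a HEK 293T line expressing a UAS-controlled beta-lactamase reporter; 16 hr compound exposure at 37C in 2% charcoal-stripped FBS, then LiveBLAzer B/G FRET fluorescence.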

[15] = target: Progesterone receptor (Homo sapiens) (UniProt P06401); experiment: qHTS assay to identify small molecule antagonists of the progesterone receptor (PR) signaling pathway (AID 1346795; active = well fitted inhibition curve with a large enough effect in the signal ratio in the repeat runs, not every such curve was filed as active; the % refers to the signal ratio; note: potency is the fitted concentration of half-maximal effect)
How it was run: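 HEK293T PR-UAS-bla reporter cells in charcoal-stripped serum (2%) received compound after a 6 hr settling period, followed by R5020 agonist at 1 nM final; 16 hr incubation preceded the FRET substrate step and fluorescence measurement.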

[16] = qHTS assay to identify small molecule antagonists of the sonic hedgehog signaling (Shh) pathway - cell viability counter screen (AID 1259367); note: nearly all actives have a fitted effect of over 55% in size; note: potency is the fitted concentration of half-maximal effect
How it was run: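 NIH/3T3-derived Gli1-Luc reporter cells (2,000 per well) rested 4 hr at 37 C, then received DMSO compounds plus conditioned medium. After 23 hr of treatment, CellTiter-Fluor was added for 1 hr at 37C and fluorescence read.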

[17] = target: Estrogen receptor beta (Homo sapiens) (UniProt Q92731); experiment: qHTS assay to identify small molecule agonists of the estrogen receptor beta (ER-beta) signaling pathway (AID 1259377; active = well fitted activation curve with a large enough effect in the signal ratio in the repeat runs, not every such curve was filed as active; the % refers to the signal ratio)
Sequence of Estrogen receptor beta (Homo sapiens) (Q92731 whole entry, looked up): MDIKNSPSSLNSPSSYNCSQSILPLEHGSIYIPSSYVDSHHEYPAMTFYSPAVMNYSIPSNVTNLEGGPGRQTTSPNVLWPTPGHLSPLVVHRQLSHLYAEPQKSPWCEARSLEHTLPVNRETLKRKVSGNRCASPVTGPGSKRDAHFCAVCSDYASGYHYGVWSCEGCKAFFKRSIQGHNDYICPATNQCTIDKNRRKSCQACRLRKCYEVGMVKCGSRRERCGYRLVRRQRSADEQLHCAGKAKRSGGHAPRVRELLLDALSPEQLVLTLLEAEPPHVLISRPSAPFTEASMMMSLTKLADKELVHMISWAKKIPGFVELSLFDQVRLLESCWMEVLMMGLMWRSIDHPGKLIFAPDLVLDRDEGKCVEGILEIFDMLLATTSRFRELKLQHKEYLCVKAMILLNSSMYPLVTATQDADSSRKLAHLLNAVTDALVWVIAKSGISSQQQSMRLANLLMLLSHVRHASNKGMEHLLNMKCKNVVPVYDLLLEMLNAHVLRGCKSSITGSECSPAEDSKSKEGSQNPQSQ
How it was run: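 A UAS-controlled beta-lactamase reporter in ER-beta-UAS-bla HEK293T cells reports receptor activation. Compounds act for 16 hr at 37C in 2% charcoal-stripped serum, and a FRET substrate is read by fluorescence after 2 hours.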

[18] = target: Estrogen receptor beta (Homo sapiens) (UniProt Q92731); experiment: qHTS assay to identify small molecule antagonists of the estrogen receptor beta (ER-beta) signaling pathway (AID 1259378; active = well fitted inhibition curve with a large enough effect in the signal ratio in the repeat runs, not every such curve was filed as active; the % refers to the signal ratio; note: potency is the fitted concentration of half-maximal effect)
How it was run: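 ER-beta-UAS-bla HEK293T (GripTite) cells in 2% charcoal-stripped FBS medium were preincubated 6 hr at 37C, dosed with compound, then stimulated with 1 nM E2 (final) for 16 hr; beta-lactamase reporter read by B/G FRET fluorescence after 2 hr substrate loading.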

[19] = qHTS assay to identify small molecule agonists of the sonic hedgehog signaling (Shh) pathway (AID 1259368; calls by dose curve; note: series mostly up to about 92 µM; nearly all actives have a fitted effect of over 15% in size)
How it was run: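 NIH/3T3-derived 3T3Gli1-Luc cells carrying a stably integrated Gli1 response element–firefly luciferase reporter were plated, left 4 hr at 37 C, then given compounds in DMSO for 24 hr. Luminescence was read 30 min after adding luciferase reagent.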

Row | SMILES | Potency [1] | Potency [2] | Potency [3] | Potency [4] | Potency [5] | Potency [6] | Potency [7] | Potency [8] | Potency [9] | Potency [10] | outcome [11] | Potency [12] | Potency [13] | outcome [14] | Potency [15] | Potency [16] | Potency [17] | Potency [18] | Potency [19]
1 | c1ccc(Sc2ccccc2)cc1 | inactive | inactive | inactive | inactive | 27.3 µM (active) | inactive | inactive | inactive | inactive | inactive | inactive | inactive | inactive | inactive | inactive |  |  |  | 
2 | CCOC(OCC)C(=O)c1ccccc1 | inactive | inactive | inactive | inactive | inactive | inactive | inactive | inactive | inactive | inactive |  |  | inactive | inactive | inactive | inactive | inactive | inactive | 
3 | Cc1cc(C)c(C=O)c(C)c1 | inactive | inactive | inactive | inactive |  |  | inactive |  | inactive | inactive | inactive | inactive | inactive | inactive | inactive | inactive |  |  | 
4 | CC1=CCC(=O)O1 | inactive | inactive | inactive | inactive | inactive | inactive | inactive |  | inactive | inactive | inactive | inactive | inactive | inactive | inactive | inactive | inactive | inactive | 
5 | CN(C)c1ccc(N=Nc2ccccc2C(=O)O)cc1 | inactive | 8.63 µM (active) | inactive | 21.7 µM (active) | 2.17 µM (active) | 68.6 µM (active) | inactive |  | inactive | inactive |  |  |  |  | 15.4 µM (active) | 24.3 µM (active) | inactive | 15.4 µM (active) | 
6 | C=C[C@](C)(O)CC[C@@H]1[C@@]2(C)CCCC(C)(C)[C@@H]2CC[C@@]1(C)O | 61.1 µM (active) | inactive | inactive |  | 61.1 µM (active) |  | 48.6 µM (active) |  | 61.1 µM (active) | inactive | inactive | inactive | inactive |  |  |  |  | 27.3 µM (active) | inactive
7 | CCC(C)C(=O)OC (stereo unspecified) | inactive | inactive | inactive | inactive |  | inactive | inactive |  | inactive | inactive | inactive | inactive | inactive | inactive | inactive | inactive |  |  | inactive
